The subject of assay [1] is XIP peptide (Xip251-270) binding. The assay is described as follows: XIP fragment 251-270 binding compounds – biochemical, small-molecule microarray, fluorescence 635/667 nm, 0.1 µg/mL protein, primary screen (AID 1182). The following applies: fluorescent protein binding, 635 nm, higher = more signal, called active from +8 up or from −8 down.
The next assay deals with XIP peptide (Xip251-270). Kind of assay: compounds binding XIP fragment 251-270 – biochemical, small-molecule microarray, fluorescence 635/667 nm, 0.5 µg/mL protein, primary screen (AID 1183). The following applies: fluorescence 635 nm, higher = more signal.
Assay [2] in a line: blood-stage malaria parasite viability loss – strain 3D7, DAPI fluorescence, 100 nL, primary screen (AID 1184).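 Note: parasites grown inside human red blood cells in medium with human serum.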 The following applies: P. falciparum 3D7 growth, 3 d, higher = more signal.
The target of assay [3] is Homeobox protein Hox-A13 (Mus musculus) (UniProt Q62424). Kind of assay: disruptors of Hoxa13 oligonucleotide interaction – biochemical, fluorescence polarization, labeled oligonucleotide, primary screen (AID 1185). The following applies: Hoxa13:DNA binding, 15 min, higher = more signal, called active from +8 up or from −8 down.
Sequence of Homeobox protein Hox-A13 (Mus musculus) (Q62424 whole entry, looked up): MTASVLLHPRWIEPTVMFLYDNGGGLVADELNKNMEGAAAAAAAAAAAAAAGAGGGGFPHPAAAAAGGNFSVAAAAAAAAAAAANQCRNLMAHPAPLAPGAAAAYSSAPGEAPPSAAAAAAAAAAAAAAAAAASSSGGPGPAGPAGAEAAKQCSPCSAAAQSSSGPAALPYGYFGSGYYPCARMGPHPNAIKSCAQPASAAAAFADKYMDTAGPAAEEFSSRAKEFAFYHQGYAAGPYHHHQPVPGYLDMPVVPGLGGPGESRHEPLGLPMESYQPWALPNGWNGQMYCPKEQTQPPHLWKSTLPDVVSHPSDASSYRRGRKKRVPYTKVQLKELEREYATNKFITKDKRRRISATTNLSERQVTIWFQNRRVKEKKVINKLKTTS
Assay [4] in a line: blockers of DNA damage checkpoint Chk1 activation – imaging, HeLa, hydroxyurea, phospho-Chk1 antibody, percent positive cells, primary screen (AID 1186). The following applies: hydroxyurea-induced phospho-Chk1 immunofluorescence imaging, higher = more signal.
Assay [5] can be described thus: blockers of DNA damage checkpoint Chk1 activation – imaging, HeLa, hydroxyurea, phospho-Chk1 nuclear intensity, primary screen (AID 1187). The following applies: hydroxyurea-induced phospho-Chk1 immunofluorescence imaging, higher = more signal.

In PubChem BioAssay one finds composite z-score and z-score data, which are given here for 17 molecules.

Molecules are shown by their SMILES. The source made the active and inactive calls. Unless noted, the rule behind the calls is not given here.

On to `O=C1C2C=CC(C(O)c3ccc(B(O)O)cc3)N(Nc3ccccc3)C2C(=O)N1c1ccccc1` (configuration not stated), for which the composite z-score in assay [1] was 0.158 (inactive); in the assay on XIP peptide (Xip251-270) it was -0.197. The z-score in assay [2] is -0.545; in assay [3], -3.99 (inactive); in assay [4], -0.149 (inactive); in assay [5], -0.329 (inactive).
For `COC(=O)C[C@H]1O[C@]2(C(=O)N(Cc3ccccc3)c3ccc(NC(C)=O)cc32)[C@@H](C)[C@@H]1[Si](C)(C)c1ccc(OC)cc1`, the results for the composite z-score (in assay [1]; in the assay with XIP peptide (Xip251-270)) were 0.337 (inactive) and 0.27, respectively. The z-score in assay [2] is -3.05; in assay [3] it was -3.04 (inactive); in assay [4], 0.918 (inactive); in assay [5], 0.536 (inactive).
Turning to `CC(C)(C)OC(=O)CC[C@@]1(C(=O)O)N=C(c2ccc(OCCCO)cc2)O[C@@H]1c1ccccc1N=[N+]=[N-]`, the composite z-score in assay [1] is 1.37 (inactive); in the assay on XIP peptide (Xip251-270) it was -0.333. In addition, the z-score is 0.603 in assay [2], -5.2 (inactive) in assay [3], -0.157 (inactive) in assay [4] and -0.51 (inactive) in assay [5].
In the case of `CN1C=C(C(=O)OCCS(C)(=O)=O)C(C(=O)OCCS(C)(=O)=O)=CC(CCCO)=CC1C1CC1` (configuration not stated), the composite z-score in assay [1] is 1.7 (inactive); in the assay with XIP peptide (Xip251-270), 0.01. Moreover, the z-score was -0.766 in assay [2], -5.26 (inactive) in assay [3], -1.31 (inactive) in assay [4] and -0.118 (inactive) in assay [5].
As for `CC(C)(C)OC(=O)CC[C@]1(C(=O)N2CCCCC2)N=C(c2ccc(OCCCO)cc2)O[C@H]1c1ccccc1N=[N+]=[N-]`, the composite z-score in assay [1] was 0.282 (inactive); in the assay on XIP peptide (Xip251-270), 0.71. In addition, the z-score in assay [2] is -1.75; in assay [3], -2.92 (inactive); in assay [4], -0.0036 (inactive); in assay [5], 0.212 (inactive).
`CCOC(=O)C[C@H]1[C@H](OC(=O)c2ccc(-c3ccccc3)cc2)[C@@H](NC(=O)Cc2ccc(OC)cc2)c2cc(OCCCO)ccc2N1C(=O)c1ccc2ccccc2n1`: the composite z-score was -0.0562 (inactive) in assay [1] and 0.111 with XIP peptide (Xip251-270). For the same molecule, the z-score is 0.351 in assay [2], -2.51 (inactive) in assay [3], -0.42 (inactive) in assay [4] and -0.0198 (inactive) in assay [5].
For `C=CC(COC(C)=O)NS(=O)(=O)c1ccc(Br)cc1` (configuration not stated), the results for the composite z-score (in assay [1]; with XIP peptide (Xip251-270)) were 0.264 (inactive) and 0.231, respectively. For the same molecule, the z-score in assay [2] was 1.95; in assay [3] it was -0.546 (inactive); in assay [4], 0.363 (inactive); in assay [5] it was 0.253 (inactive).
For `CCOC(=O)C1=CCC(c2ccc(C#N)cc2)N(S(=O)(=O)c2ccc(C)cc2)C1` (configuration not stated), the composite z-score in assay [1] is 1.79 (inactive); with XIP peptide (Xip251-270), 0.766. The z-score in assay [2] was -1.33; in assay [3], -3.74 (inactive); in assay [4] it was -0.308 (inactive); in assay [5], -1.22 (inactive).
For the molecule `COc1ccc(NN2C(C(O)c3ccc(OC)c(OCc4ccccc4)c3)C=CC3C(=O)N(C4CCCCC4)C(=O)C32)cc1` (configuration not stated), the composite z-score in assay [1] was -0.137 (inactive); in the assay on XIP peptide (Xip251-270) it was 0.628. In addition, the z-score in assay [2] is -1.02; in assay [3] it was -1.81 (inactive); in assay [4] it was -0.487 (inactive); in assay [5] it was -0.892 (inactive).
In the case of `COCCOC(=O)N1C(=O)[C@@]2(c3cc(C#CCC(C(=O)OC)C(=O)OC)ccc31)[C@H](c1ccccc1OCCO)N1[C@H](c3ccccc3)[C@H](c3ccccc3)OC(=O)[C@H]1[C@@H]2C(=O)N1CCc2cc(OC)c(OC)cc2C1`, the composite z-score in assay [1] is 0.201 (inactive); in the assay on XIP peptide (Xip251-270) it was 0.64. The z-score in assay [2] was -2.06; in assay [3] it was 0.498 (inactive); in assay [4], -0.122 (inactive); in assay [5] it was 0.261 (inactive).
Take `CCCCCN1CC=CC23O[C@@H]4C=CCOC(=O)[C@@H]4[C@H]2C(=O)N(CCCO)[C@@H]3C1=O` (some centres not stated): the composite z-score in assay [1] was 0.591 (inactive); with XIP peptide (Xip251-270), 0.747. Further, the z-score was -1.8 in assay [2], -3.67 (inactive) in assay [3], 0.679 (inactive) in assay [4] and 0.402 (inactive) in assay [5].
In the case of `C=C[C@H](COC(C)=O)N(Cc1ccc(OC(C)=O)c(OC)c1)S(=O)(=O)c1ccc(Br)cc1`, the composite z-score is 0.353 (inactive) in assay [1] and 0.713 with XIP peptide (Xip251-270). For the same molecule, the z-score in assay [2] is 0.371; in assay [3], -5.58 (inactive); in assay [4] it was -0.245 (inactive); in assay [5], -0.314 (inactive).
On to `CS(=O)(=O)CCOC(=O)C1=CC(c2ccc(CO)cc2)=CC(C2CC2)N(Cc2cc3c(cc2Br)OCO3)C=C1C(=O)OCCS(C)(=O)=O` (configuration not stated), for which the values for the composite z-score (in assay [1]; in the assay with XIP peptide (Xip251-270)) were 0.0295 (inactive) and 0.639, respectively. Besides, the z-score in assay [2] was -2.58; in assay [3] it was -2.94 (inactive); in assay [4], -0.572 (inactive); in assay [5], -0.534 (inactive).
For `COCCCNC(=O)[C@@]1(C)c2ccccc2C(=O)N(Cc2cc(C(F)(F)F)cc(C(F)(F)F)c2)[C@H]1c1ccc(CO)cc1`, the composite z-score in assay [1] was 0.707 (inactive); in the assay on XIP peptide (Xip251-270), 0.875. Also, the z-score in assay [2] is -0.577; in assay [3], -3.6 (inactive); in assay [4], -0.385 (inactive); in assay [5], 0.0021 (inactive).
As for `CC1CC/C=C\[C@H]2OC34C=CCN(Cc5ccccc5)C(=O)[C@H]3N(CCCCCO)C(=O)[C@@H]4C2C(=O)O1` (some centres not stated), the composite z-score in assay [1] was -0.0864 (inactive); in the assay with XIP peptide (Xip251-270), 0.525. Also, the z-score in assay [2] was 1.65; in assay [3] it was -5.11 (inactive); in assay [4], -0.0458 (inactive); in assay [5] it was -0.0669 (inactive).
For `C=C[C@H](C)[C@@H](O)c1ccc(O)c2ccccc12`, the composite z-score in assay [1] is -0.233 (inactive); with XIP peptide (Xip251-270), 0.507. Also, the z-score in assay [2] was -0.935; in assay [3] it was -2.67 (inactive); in assay [4], 0.736 (inactive); in assay [5] it was 0.841 (inactive).
For `O=C1c2ccccc2[C@@]2(Cc3ccccc3N(Cc3ccccc3)C2=O)[C@H](c2ccc(CO)cc2)N1C1CCCCC1`, the composite z-score in assay [1] was -0.204 (inactive); with XIP peptide (Xip251-270) it was 0.299. Also, the z-score in assay [2] is -0.0438; in assay [3], -1.21 (inactive); in assay [4], 0.0191 (inactive); in assay [5], 0.359 (inactive).
